Experiment [1] in a line: qHTS to identify inhibitors of the type 1 interferon - major histocompatibility complex class I in skeletal muscle: primary screen against the NCATS Mechanism Interrogation Plate v5.0 (MIPE) Libary (AID 1347411).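 For activity change, negative = inhibition: plate controls were vehicle for no effect and reference inhibitor for full effect.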 Note: nearly all actives have a fitted effect of over 65% in size. Note: potency is the fitted concentration of half-maximal effect. The procedure, abridged: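 Immortalized human C25cl48 myoblasts with HiBit knocked into endogenous HLA-B*08:01 were stimulated with 4.0 ng/ml IFN-beta and exposed to compounds (11-point 1:3 titration, top 46 uM final) for 24 hrs at 37 C; HiBiT lytic luminescence measured.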
(In general: qHTS replaces the single test concentration by a dilution series.)

Experiment [2] deals with Glutathione peroxidase 1 (Homo sapiens) (UniProt P07203). The experiment can be described thus: Primary qHTS Assay for Inhibitors of Recombinant Selenoprotein Glutathione Peroxidase 1 (GPX1) (AID 1845191). Note: nearly all actives have a fitted effect of over 65% in size. The gist of the method: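 10 nM GPX1 + cpd, 30 min RT; start w/ 1 mM GSH, 0.5 mM cumene hydroperoxide, 0.5 mM NADPH, 100 nM GR, 0.01% BSA; buffer 50 mM Tris-HCl pH 7.5, 2 mM EDTA, 150 mM NaCl; Fl 340/450, 0 & 15 min.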
Chain of Glutathione peroxidase 1 (Homo sapiens) (P07203 whole entry, looked up): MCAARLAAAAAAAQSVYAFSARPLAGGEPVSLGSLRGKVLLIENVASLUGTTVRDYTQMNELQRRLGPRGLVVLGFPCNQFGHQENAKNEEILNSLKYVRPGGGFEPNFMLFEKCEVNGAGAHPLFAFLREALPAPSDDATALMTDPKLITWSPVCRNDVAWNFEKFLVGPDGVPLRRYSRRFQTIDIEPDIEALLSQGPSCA

Experiment [3] in a line: qHTS drug screen for cell cycle checkpoint inhibitors in PARPi-resistant BRCA-mutant ovarian cancer cell lines. (AID 1963452; calls by dose curve; note: potency is the fitted concentration of half-maximal effect). As to conditions: PEO1/OlaR viability, CellTiter-Glo luminescence, 96 h; for Z-AUC: stronger effect = lower value. The gist of the method: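 PEO1, PEO4 and PEO1/OlaR ovarian cancer cells, 600 per well, exposed 96 h at 37C to a dilution series. Viability read by CellTiter-Glo luminescence, normalized to DMSO and empty wells; activity summarized as Z-AUC.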

A short description of experiment [4]: Primary qHTS for inhibitors of nuclear receptor binding SET domain protein 2 (NSD2) in an isogenic RCH-ACV NSD2 p.E1099K mutant (9B) (AID 1645876). Note: nearly all actives have a fitted effect of over 70% in size. Note: potency is the fitted concentration of half-maximal effect.
Experiment [5] deals with Phospholipid hydroperoxide glutathione peroxidase GPX4 (Homo sapiens) (UniProt P36969). Briefly: Primary qHTS Assay for Inhibitors of Recombinant Selenoprotein Glutathione Peroxidase 4 (GPX4) (AID 1845192). For activity change, negative = inhibition: % is set by controls: 0 for no effect and ±100 for the full control effect. Note: nearly all actives have a fitted effect of over 65% in size. As to conditions: outcome: dose series up to 50 µM unless noted. The gist of the method: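 NADPH consumption, followed by fluorescence at 340/450 nm between 0 and 15 min, reports GPX4 activity via coupled glutathione reductase (100 nM). Enzyme 200 nM was pre-exposed to compound 30 min; 0.5 mM cumene hydroperoxide and 1 mM GSH served as substrates.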
Chain of Phospholipid hydroperoxide glutathione peroxidase GPX4 (Homo sapiens) (P36969 whole entry, looked up): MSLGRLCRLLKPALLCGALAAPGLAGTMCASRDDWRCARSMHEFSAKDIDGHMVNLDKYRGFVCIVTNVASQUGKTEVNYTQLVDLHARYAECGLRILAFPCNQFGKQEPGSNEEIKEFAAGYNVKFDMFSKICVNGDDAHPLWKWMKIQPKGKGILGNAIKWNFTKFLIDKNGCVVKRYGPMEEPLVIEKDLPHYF

Experiment [6] can be described thus: qHTS assay to identify inhibitors of the type 1 interferon - major histocompatibility complex class I in skeletal muscle: Counter screen cell viability and HiBit confirmation (AID 1347412). For activity change, negative = inhibition: % is set by controls: 0 for no effect and ±100 for the full control effect. For all read-outs here: nearly all actives have a fitted effect of over 60% in size. Note: potency is the fitted concentration of half-maximal effect. As to conditions: iHSKM muscle cells + IFN-b, HiBiT or CellTiter-Glo, 24 h; for activity change, negative = inhibition: at 45.9 µM (top of the series). The procedure, abridged: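 HLA-B*08:01–HiBiT knock-in immortalized human myoblasts (C25cl48) stimulated with 4.0 ng/ml human IFN-beta and dosed with compound in a 12-point 1:3 titration (top final 46 uM). After 24 hrs at 37 C, HiBiT lytic luminescence or CellTiter Glo ATP read out.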

Experiment [7] in a line: Primary qHTS for inhibitors of nuclear receptor binding SET domain protein 2 (NSD2) in an RCH-ACV wild type WT cells (2C) (AID 1645877). Note: nearly all actives have a fitted effect of over 70% in size. Note: potency is the fitted concentration of half-maximal effect.
[8] abbreviates: measured here: PEO1 parental Z-AUC.

Records with an inconclusive call do not appear. Calls of active or inactive are those of the source. Unless noted, calls come from the whole dose curve; as a rule, active = well fitted curve in the direction sought with a large enough effect; inconclusive = small, poorly fitted or top-dose-only effect, or another doubt; inactive = no such curve, though single readings can be large; an effect the other way counts as inactive or inconclusive.

The source of these data is PubChem BioAssay (NCATS).

In the case of `C[C@@H](O)[C@@H]1NC(=O)[C@H](CCCCN)NC(=O)[C@@H](Cc2c[nH]c3ccccc23)NC(=O)[C@H](Cc2ccccc2)NC(=O)[C@@H](NC(=O)[C@H](N)Cc2ccccc2)CSSC[C@@H](C(=O)N[C@H](CO)[C@@H](C)O)NC1=O`, the Potency entry in experiment [1] and in experiment [2] was “inactive” in each case. In addition, the Z-AUC is 0.896 (inactive) in experiment [3], 0.495 in experiment [3] (setting [8]) and 0.728 in experiment [3] (measured here: PEO4 Z-AUC).

Regarding `CC/C(=C(/c1ccc(O)cc1)c1ccc(OCCNC)cc1)c1ccccc1`, the Potency in experiment [4] is 33.2 µM (active). The Potency result in experiment [2] and in experiment [5] was “inactive” throughout. In addition, the values for the activity change, negative = inhibition in experiment [6] (HiBiT) and in experiment [6] (Viability) were -7.57% (inactive) and -19.4% (inactive), respectively.

As to `CC(=O)c1ccc2c(c1)c1cc(C(C)=O)ccc1n2CCNC(C)C`, the Potency was 0.742 µM (active) in experiment [4], 0.662 µM (active) in experiment [7], 1.55 µM (active) in experiment [3] and 1.11 µM (active) in experiment [6] (HiBiT). Further, the Z-AUC is -1.63 in experiment [3] (setting [8]) and -1.42 in experiment [3] (measured here: PEO4 Z-AUC). For the same compound, in experiment [6] (Viability), the activity change, negative = inhibition was -5.98% (inactive).

For `CN(Cc1ccc(/C=C/C(=O)NO)cc1)CC12CC3CC(CC(C3)C1)C2`, the Potency in experiment [4] was 0.263 µM (active); in experiment [7], 0.209 µM (active); in experiment [6] (HiBiT), 0.351 µM (active). The Potency result in experiment [2] and in experiment [5] was “inactive” in each case. The Z-AUC in experiment [3] was -0.476 (inactive); in experiment [3] (setting [8]), -0.953; in experiment [3] (measured here: PEO4 Z-AUC), -1.12. Further, the activity change, negative = inhibition in experiment [6] (Viability) is -18.3% (inactive).

As to `CO[C@H]1/C=C/O[C@@]2(C)Oc3c(C)c(O)c4c(O)c(c5c(c4c3C2=O)=NC2(CCN(CC(C)C)CC2)N=5)NC(=O)/C(C)=C/C=C/[C@H](C)[C@H](O)[C@@H](C)[C@@H](O)[C@@H](C)[C@H](OC(C)=O)[C@@H]1C`, the Potency entry in experiment [1] and in experiment [2] was “inactive” each time. Besides, the Z-AUC in experiment [3] was 1.28 (inactive); in experiment [3] (setting [8]) it was 0.697; in experiment [3] (measured here: PEO4 Z-AUC), 0.909.

As for `COc1cc(N2CCN(C)CC2)ccc1Nc1ncc2c(n1)N(C)c1ccccc1C(=O)N2C`, the Potency in experiment [4] and in experiment [7] was 2.35 µM (active) in each case. Further, the Potency entry in experiment [2] and in experiment [5] was “inactive” each time. The Z-AUC in experiment [3] is -0.347 (inactive); in experiment [3] (setting [8]), 0.0513; in experiment [3] (measured here: PEO4 Z-AUC), -0.152. The activity change, negative = inhibition in experiment [6] (Viability) is 22.1% (inactive).

Take `C[C@@H](O)[C@@H](C)Oc1nc(Nc2ccc(S(=N)(=O)C3CC3)cc2)ncc1C(F)(F)F` (stereo partly drawn): in experiment [1], the Potency was 20.8 µM (active). Further, the Potency result in experiment [2] and in experiment [5] was “inactive” in each case. In addition, the Z-AUC in experiment [3] was -1.04 (inactive); in experiment [3] (setting [8]), -0.0707; in experiment [3] (measured here: PEO4 Z-AUC), -0.563.

Take `CC[C@H]1CN2CCc3cc(OC)c(OC)cc3C2C[C@@H]1CC1NCCc2cc(OC)c(OC)cc21` (stereo partly drawn): the Potency in experiment [6] (HiBiT) was 0.279 µM (active).

For `C[C@H]1CN(C2COC2)CCN1c1ccc(Nc2cc(-c3ccnc(N4CCn5c(cc6c5CC(C)(C)C6)C4=O)c3CO)cn(C)c2=O)nc1`, the Potency entry in experiment [1], in experiment [2] and in experiment [5] was “inactive” throughout. The results for the Z-AUC in experiment [3], in experiment [3] (setting [8]) and in experiment [3] (measured here: PEO4 Z-AUC) were -0.103 (inactive), 0.727 and 0.518, respectively.

For the compound `CC(C)n1c(/C=C/[C@H](O)C[C@H](O)CC(=O)O)c(-c2ccc(F)cc2)c2ccccc21`, the Potency entry in experiment [1], in experiment [2] and in experiment [5] was “inactive” throughout. The Z-AUC was 1.2 (inactive) in experiment [3], 1.21 in experiment [3] (setting [8]) and 1.13 in experiment [3] (measured here: PEO4 Z-AUC).

In the case of `O=C1S/C(=C\c2ccc(OCc3cccc(B(O)O)c3)cc2)C(=O)N1Cc1ccc(F)cc1`, the Potency entry in experiment [1] and in experiment [2] was “inactive” throughout. The Z-AUC in experiment [3] was 0.689 (inactive); in experiment [3] (setting [8]), 0.417; in experiment [3] (measured here: PEO4 Z-AUC), 0.814.

Turning to `CN(C)Cc1ccc(S(=O)(=O)n2ccc(/C=C/C(=O)NO)c2)cc1`, the Potency in experiment [4] is 1.86 µM (active); in experiment [7], 1.86 µM (active); in experiment [6] (HiBiT), 7.01 µM (active). The Potency result in experiment [2] and in experiment [5] was “inactive” throughout. The Z-AUC was 0.736 (inactive) in experiment [3], 1.02 in experiment [3] (setting [8]) and 1.35 in experiment [3] (measured here: PEO4 Z-AUC). In addition, in experiment [6] (Viability), the activity change, negative = inhibition was -5.13% (inactive).

With `CO[C@@H]1[C@@H](O)[C@H](O)[C@@H](n2c3c(Cl)cccc3c3c4c(c5c6cccc(Cl)c6[nH]c5c32)C(=O)NC4=O)O[C@H]1CO`, the figures for the Potency in experiment [4], in experiment [7] and in experiment [6] (HiBiT) were 0.934 µM (active), 0.525 µM (active) and 4.97 µM (active), respectively. The Potency entry in experiment [2] and in experiment [5] was “inactive” in each case. Besides, the Z-AUC in experiment [3] is -0.593 (inactive); in experiment [3] (setting [8]), -0.854; in experiment [3] (measured here: PEO4 Z-AUC), -0.743. In addition, in experiment [6] (Viability), the activity change, negative = inhibition was -21.4% (inactive).

With `Cc1cc(Oc2ccc3nc(COc4ccc(CC5SC(=O)NC5=O)cc4)n(C)c3c2)cc(C)c1N` (stereo not drawn), the Potency result in experiment [1] and in experiment [2] was “inactive” each time. Also, the figures for the Z-AUC in experiment [3], in experiment [3] (setting [8]) and in experiment [3] (measured here: PEO4 Z-AUC) were -0.262 (inactive), 0.128 and -0.444, respectively.

Take `O=C(/C=C/c1ccc2ccc(C(F)(F)F)cc2n1)c1ccncc1`: the Potency in experiment [4] is 2.35 µM (active); in experiment [7], 2.09 µM (active); in experiment [6] (HiBiT) it was 4.43 µM (active). Moreover, the Potency entry in experiment [2] and in experiment [5] was “inactive” in each case. Besides, the Z-AUC is -0.632 (inactive) in experiment [3], -0.753 in experiment [3] (setting [8]) and -0.961 in experiment [3] (measured here: PEO4 Z-AUC).

For the compound `NS(=O)(=O)c1ccc(NC(=S)N2CCN(C/C=C/c3ccccc3)CC2)cc1`, the Potency result in experiment [1] and in experiment [2] was “inactive” each time. For the same compound, the Z-AUC in experiment [3] is 0.177 (inactive); in experiment [3] (setting [8]), -0.364; in experiment [3] (measured here: PEO4 Z-AUC) it was -0.0827.

Turning to `CC1(C)SCCN(S(=O)(=O)c2ccc(OCC#CCO)cc2)[C@H]1C(=O)NO`, the Potency entry in experiment [1], in experiment [2] and in experiment [5] was “inactive” in each case. Further, the values for the Z-AUC in experiment [3], in experiment [3] (setting [8]) and in experiment [3] (measured here: PEO4 Z-AUC) were 0.823 (inactive), 0.238 and 0.33, respectively.

Take `CC(C)c1c(-c2ccccc2)nc2c(C#N)c[nH]n2c1=O`: the Potency entry in experiment [4], in experiment [7] and in experiment [5] was “inactive” in each case. The values for the Z-AUC in experiment [3], in experiment [3] (setting [8]) and in experiment [3] (measured here: PEO4 Z-AUC) were 1.36 (inactive), 0.594 and 0.731, respectively. Besides, the Potency in experiment [6] (HiBiT) is 3.94 µM (active). Also, in experiment [6] (Viability), the activity change, negative = inhibition was -0.422% (inactive).

As for `O=C(Nc1cnccc1Cl)N1CCN(Cc2ccc3c(c2)OC(F)(F)O3)CC1`, the Potency entry in experiment [1], in experiment [2] and in experiment [5] was “inactive” throughout. For the same compound, the Z-AUC in experiment [3] was 0.437 (inactive); in experiment [3] (setting [8]), 0.137; in experiment [3] (measured here: PEO4 Z-AUC), 0.79.

As to `COc1cc2c(NC3CCN(C4CCCCC4)CC3)nc(N3CCCN(C(C)C)CC3)nc2cc1OCCCN1CCCCC1`, the Potency in experiment [4] was 4.68 µM (active); in experiment [7] it was 5.25 µM (active); in experiment [6] (HiBiT), 17.6 µM (active); in experiment [6] (Viability) it was 24.9 µM (active). The Z-AUC in experiment [3] was 1.47 (inactive); in experiment [3] (setting [8]), 1.1; in experiment [3] (measured here: PEO4 Z-AUC) it was 0.674.

Take `CC[C@@H](C)[C@H]1O[C@]2(CC[C@@H]1C)C[C@@H]1C[C@@H](C/C=C(\C)[C@@H](O[C@@H]3C[C@H](OC)[C@H](O[C@H]4C[C@H](OC)[C@@H](O)[C@H](C)O4)[C@H](C)O3)[C@@H](C)/C=C/C=C3\CO[C@@H]4[C@@H](O)C(C)=C[C@@H](C(=O)O1)[C@]34O)O2`: the results for the Potency in experiment [6] (HiBiT) and in experiment [6] (Viability) were 27.9 µM (active) and 31.3 µM (active), respectively.
